Records with an inconclusive call do not appear. Calls of active or inactive are those of the source. Unless noted, calls come from the whole dose curve; as a rule, active = well fitted curve in the direction sought with a large enough effect in the repeat runs; inconclusive = weak or mixed curves; inactive = no such curve, though single readings can be large; an effect the other way counts as inactive or inconclusive.
Legend:
[1] = qHTS assay to identify small molecule agonists of H2AX (AID 1224845; active = well fitted activation curve with a large enough effect in the signal ratio in the repeat runs, not every such curve was filed as active; the % refers to the signal ratio)
Outline: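 Phospho-H2AX Ser139 measured by HTRF (ex 320 nm; em 665 and 620 nm) after 24 hr antibody incubation. Compounds, 15 concentrations, 0.76% DMSO, were applied to CHO-K1 cells for 3hr at 37C before lysis.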

[2] = qHTS assay to identify small molecule agonists of the hypoxia (HIF-1) signaling pathway (AID 1224846; active = well fitted activation curve with a large enough effect in the signal ratio in the repeat runs, not every such curve was filed as active; the % refers to the signal ratio)
Outline: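 A low-serum medium (0.5% dialyzed FBS) holding 2,000 HRE-bla ME-180 cells per well is preincubated for 5 hrs, dosed with compounds by pintool, and kept a further 17 hrs at 37C, 5% CO2 before CCF4-AM FRET detection of beta-lactamase.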

[3] = qHTS assay to identify small molecule agonists of H2AX - cell viability counter screen (AID 1224847; calls by dose curve;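 note: wild-type CHO-K1 cells; top concentration of the series differs between compounds; nearly all actives have a fitted effect of over 30% in size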)
Outline: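 Cells plated first: CHO-K1, 1000 per well in 10% FBS medium, incubated overnight at 37C. Then 15-point compound titration added (final DMSO 0.76%) for 3 hr. Finally CellTiter-Glo added and luminescence read.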

[4] = qHTS RealTime-Glo MT Cell Viability Assay in HepG2 cells - 24 hour (AID 1224867); note: nearly all actives have a fitted effect of over 50% in size
Outline: (§1)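 Cells + NanoLuc/prosubstrate dispensed (600 cells/well) → 5 h at 37 C/5% CO2 → compounds in DMSO transferred → 40 h incubation at 37 C, luminescence read at 0, 8, 16, 24, 32, 40 h.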

[5] = qHTS RealTime-Glo MT Cell Viability Assay in HEK293 cells - 32 hour (AID 1224868); note: top concentration of the series differs between compounds; nearly all actives have a fitted effect of over 50% in size
Outline: (§2)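 Tox21 10K qHTS, HEK293, 600 cells/well, RealTime-Glo reagent co-dispensed with cells; 5 h preincubation, compound by pintool, 37 C, luminescence at 0–40 h.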

[6] = A CellTox Green Cytotoxicity Assay to monitor cytotoxicity in HEK293 cells - 0 hour (AID 1224869); note: nearly all actives have a fitted effect of over 50% in size
Outline: (§3)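 Fluorescence intensity, read at 0, 8, 16, 24, 32 and 40 h of compound treatment, reflected dye binding to DNA of dead HEK293 cells; compounds (23 nL, DMSO) were added 5 h after plating cells with reagent.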

[7] = qHTS RealTime-Glo MT Cell Viability Assay in HEK293 cells - 16 hour (AID 1224872); note: top concentration of the series differs between compounds; nearly all actives have a fitted effect of over 50% in size
Outline: as §2

[8] = qHTS RealTime-Glo MT Cell Viability Assay in HepG2 cells - 8 hour (AID 1224873); note: nearly all actives have a fitted effect of over 55% in size
Outline: (§4)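 Real-time viability: cells seeded at 600 per well together with NanoLuc and cell-permeant prosubstrate, compounds added after 5 h incubation. Luminescence tracked at 0, 8, 16, 24, 32 and 40 h of exposure.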

[9] = qHTS RealTime-Glo MT Cell Viability Assay in HEK293 cells - 40 hour (AID 1224874); details: RealTime-Glo luminescence; max response: hits give low values; note: nearly all actives have a fitted effect of over 50% in size
Outline: (§5)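 Viable HEK293 cells reduce a cell-permeant prosubstrate; the product diffuses out and is consumed by NanoLuc in the medium to give light. Compounds went in after a 5 h incubation and plates were read over the treatment course.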

[10] = A CellTox Green Cytotoxicity Assay to monitor cytotoxicity in HEK293 cells - 24 hour (AID 1224875); note: nearly all actives have a fitted effect of over 45% in size
Outline: as §3

[11] = A CellTox Green Cytotoxicity Assay to monitor cytotoxicity in HepG2 cells - 16 hour (AID 1224876); note: nearly all actives have a fitted effect of over 45% in size
Outline: (§6)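 Using 1536-well format, dye-containing HepG2 suspension was seeded, allowed 5 h at 37 C/5% CO2, dosed by pintool with compounds, positive and negative controls, and imaged for fluorescence across 40 h.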

[12] = qHTS RealTime-Glo MT Cell Viability Assay in HepG2 cells - 32 hour (AID 1224877); note: nearly all actives have a fitted effect of over 55% in size
Outline: as §1

[13] = A CellTox Green Cytotoxicity Assay to monitor cytotoxicity in HepG2 cells - 24 hour (AID 1224878); note: nearly all actives have a fitted effect of over 45% in size
Outline: as §6

[14] = A CellTox Green Cytotoxicity Assay to monitor cytotoxicity in HepG2 cells - 40 hour (AID 1224879); note: nearly all actives have a fitted effect of over 40% in size
Outline: as §6

[15] = qHTS RealTime-Glo MT Cell Viability Assay in HEK293 cells - 0 hour (AID 1224880); note: top concentration of the series differs between compounds; nearly all actives have a fitted effect of over 45% in size
Outline: as §5

[16] = A CellTox Green Cytotoxicity Assay to monitor cytotoxicity in HEK293 cells - 32 hour (AID 1224881); note: nearly all actives have a fitted effect of over 40% in size
Outline: as §3

[17] = A CellTox Green Cytotoxicity Assay to monitor cytotoxicity in HEK293 cells - 40 hour (AID 1224871); note: nearly all actives have a fitted effect of over 45% in size
Outline: as §3

[18] = qHTS assay to identify small molecule agonists of the estrogen related receptor (ERR) signaling pathway from Tox21 library (AID 1224849; calls by dose curve; note: nearly all actives have a fitted effect of over 15% in size); details: ERR reporter cell line, ONE-Glo luciferase, 18 h; at 92.4 µM (top of the series) unless noted
Outline: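 Screening used an NTP-provided ERR luciferase cell line. Compounds in DMSO were added 6 h after seeding and left 18 h at 37 C before a 30 min ONE-Glo step and luminescence reading.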

[19] = qHTS RealTime-Glo MT Cell Viability Assay in HepG2 cells - 40 hour (AID 1224870); note: nearly all actives have a fitted effect of over 50% in size
Outline: as §4
% is set by controls: 0 for no effect and ±100 for the full control effect.

Nc1ccc([N+](=O)[O-])cc1Cl
inactive: Potency [1] | outcome [2] | Potency [3] | Potency [4] | Potency [5] | Potency [6] | Potency [7] | Potency [8] | max response [9] -7.63% | Potency [10] | Potency [11] | Potency [12] | Potency [13] | Potency [14] | Potency [15] | Potency [16]

Cc1cc(Cl)ccc1O[C@H](C)C(=O)O
inactive: Potency [1] | outcome [2] | Potency [3] | Potency [4] | Potency [5] | Potency [6] | Potency [17] | Potency [7] | Potency [8] | max response [9] -1.32% | Potency [10] | Potency [11] | Potency [12] | Potency [14] | Potency [15] | Potency [16]

O=[N+]([O-])c1cc([N+](=O)[O-])c2ccccc2c1
inactive: Potency [1] | outcome [2] | Potency [3] | activity change, positive = activation [18] -17.9% | Potency [5] | Potency [19] | Potency [7] | max response [9] 4.65% | Potency [11] | Potency [14] | Potency [15]

ClC1=C(Cl)[C@]2(Cl)[C@H]3[C@H]([C@H]4C=C[C@H]3C4)[C@@]1(Cl)C2(Cl)Cl
inactive: Potency [1] | outcome [2] | Potency [3] | Potency [4] | Potency [5] | Potency [6] | Potency [19] | Potency [7] | Potency [8] | max response [9] -13.1% | Potency [10] | Potency [11] | Potency [12] | Potency [13] | Potency [14] | Potency [15]

Oc1ccccc1Br
inactive: Potency [1] | outcome [2] | Potency [3] | Potency [4] | Potency [5] | Potency [19] | Potency [17] | Potency [7] | Potency [8] | max response [9] 3.02% | Potency [10] | Potency [11] | Potency [12] | Potency [13] | Potency [14] | Potency [15] | Potency [16]

Clc1ccc(Oc2ccccc2)cc1
inactive: Potency [1] | outcome [2] | Potency [3] | Potency [4] | Potency [5] | Potency [6] | Potency [19] | Potency [7] | Potency [8] | max response [9] -29.2% | Potency [11] | Potency [12] | Potency [13] | Potency [14] | Potency [15]

CC(C)(C)OO
inactive: Potency [1] | outcome [2] | Potency [3] | Potency [4] | Potency [5] | Potency [6] | Potency [19] | Potency [17] | Potency [7] | Potency [8] | max response [9] 12.3% | Potency [10] | Potency [11] | Potency [13] | Potency [14] | Potency [15] | Potency [16]

ClC(Cl)=C(Cl)Cl
inactive: Potency [1] | outcome [2] | Potency [3] | Potency [4] | Potency [5] | Potency [6] | Potency [19] | Potency [7] | Potency [8] | Potency [11] | Potency [12] | Potency [14] | Potency [15] | Potency [16]

Cn1cc(C2=C(c3cn(C4CCN(Cc5ccccn5)CC4)c4ccccc34)C(=O)NC2=O)c2ccccc21
inactive: Potency [1] | outcome [2] | Potency [3] | activity change, positive = activation [18] -11.8% [at 42.5 µM] | Potency [6] | Potency [7] | Potency [10] | Potency [13] | Potency [15] | Potency [16]

CN(CCCC(=O)c1cccnc1)N=O
inactive: Potency [1] | outcome [2] | Potency [3] | Potency [4] | Potency [5] | Potency [17] | Potency [7] | Potency [8] | max response [9] 13.5% | Potency [11] | Potency [12] | Potency [13] | Potency [14] | Potency [15] | Potency [16]

CCOC(=O)OC1=C(c2cc(C)ccc2C)C(=O)NC12CCC(OC)CC2 (stereo unspecified)
inactive: Potency [1] | outcome [2] | Potency [3] | Potency [4] | Potency [5] | Potency [17] | Potency [7] | Potency [8] | max response [9] -0.185% | Potency [10] | Potency [11] | Potency [13] | Potency [14] | Potency [15] | Potency [16]

Cc1cccc(OP(=O)(Oc2cccc(C)c2)Oc2cccc(C)c2)c1
inactive: Potency [1] | outcome [2] | Potency [3] | Potency [4] | Potency [5] | Potency [6] | Potency [17] | Potency [7] | Potency [8] | max response [9] 5.97% | Potency [10] | Potency [11] | Potency [12] | Potency [13] | Potency [14] | Potency [15] | Potency [16]

COS(=O)(=O)c1ccc(C)cc1
inactive: Potency [1] | outcome [2] | Potency [3] | Potency [4] | Potency [5] | Potency [19] | Potency [17] | Potency [7] | Potency [8] | max response [9] 16.1% | Potency [10] | Potency [11] | Potency [12] | Potency [13] | Potency [14] | Potency [15] | Potency [16]

Reference: PubChem BioAssay (Tox21)
